# Source: PubChem (National Center for Advancing Translational Sciences (NCATS))
# VP16 counter = inhibits Gal4-VP16 luciferase reporter, ROR gamma counter-screen; Drosophila S2 Gal4-VP16 UAS-luciferase, luminescence, 20 h; Potency, µM (doses to about 53.6 µM), for inactives: at the top dose activity, negative = inhibition, usual class: inhibitors; 310,000 compounds, 3.5% hits; AID 2546;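 further: Gal4-VP16 expression switched on by copper sulfate through the metallothionein promoter; nearly all actives have a fitted effect of over 50% in size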
# PLK1 PBD inh = inhibitors of human PLK1 polo-box domain binding; 360,000 compounds, 2.8% hits; Plk1 PBD binding of FITC phosphopeptide, fluorescence polarization; AID 720504; P53350; Potency, µM, for the others: max response, negative = inhibition, actives largely listed as inhibitors; further: series mostly up to about 57 µM; nearly all actives have a fitted effect of over 65% in size
# Sfp PPTase inh = inhibitors of Bacillus subtilis Sfp phosphopantetheinyl transferase; 310,000 compounds, 3.5% hits; Potency, µM, without a hit: largest response in the series, negative = inhibition, actives largely listed as inhibitors; Biochemical Sfp PPTase activity, qHTS;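 further: the enzyme is Sfp with the accession as filed and its product quenches rhodamine fluorescence; 0% = enzyme reaction without inhibitor and -100% = no enzyme wells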
#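 Step 1, compound plus 15 nM Sfp-PPTase, 15 min, room temperature. Step 2, add rhodamine-CoA (5 uM) and BHQ-2-YbbR (12.5 uM). Step 3, read 525/598 nm fluorescence at 0 and 30 min.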
# RORg inh = blocks mouse ROR gamma transcriptional activity; AID 2551; P51450; Potency, µM (series often up to 53.6 µM), for the others: top-dose activity change, negative = inhibition, usual class: inhibitors; 310,000 compounds, 5.4% hits; Drosophila S2 Gal4-RORgamma UAS-luciferase reporter, 20 h; further: nearly all actives have a fitted effect of over 60% in size
#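 Luminescence from a UAS-regulated Photinus luciferase reporter in stably transfected Drosophila Schneider cells is measured; decreased signal marks ROR gamma inhibition. Fusion expression is induced by 700 uM copper sulfate for 20 hr.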
# ALDH1A1 block = blocks purified human ALDH1A1 activity; Purified ALDH1A1, NADH fluorescence, propionaldehyde substrate; Potency, µM (series often up to 75.3 µM), for inactives: top-dose activity, negative = inhibition, usual class: inhibitors; 220,000 compounds, 7.3% hits; AID 1030; active means well fitted inhibition curve with a large enough effect, not every such curve was filed as active; inconclusive means small, poorly fitted or top-dose-only effect, or another doubt; inactive means no such curve, though single readings can be large or run the other way;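 further: plate controls were no enzyme wells and a reference inhibitor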
# Target sequence (P00352 whole entry, looked up): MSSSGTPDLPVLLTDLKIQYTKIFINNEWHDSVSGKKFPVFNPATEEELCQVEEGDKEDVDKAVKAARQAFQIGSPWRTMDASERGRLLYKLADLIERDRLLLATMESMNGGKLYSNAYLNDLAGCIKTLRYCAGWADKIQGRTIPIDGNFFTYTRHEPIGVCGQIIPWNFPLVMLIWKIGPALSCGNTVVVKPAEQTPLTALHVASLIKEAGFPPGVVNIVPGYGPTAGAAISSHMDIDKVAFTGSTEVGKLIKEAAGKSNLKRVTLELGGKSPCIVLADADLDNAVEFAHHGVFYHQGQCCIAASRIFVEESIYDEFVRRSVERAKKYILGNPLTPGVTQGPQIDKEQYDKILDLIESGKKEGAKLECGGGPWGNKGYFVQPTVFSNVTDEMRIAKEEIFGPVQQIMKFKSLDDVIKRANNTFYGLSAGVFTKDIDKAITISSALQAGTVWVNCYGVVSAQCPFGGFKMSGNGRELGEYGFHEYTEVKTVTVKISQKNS
# Active calls of the source: *; ? = inconclusive; . = no result given; [ ] = dose if it differs, or a comment. Hits are enriched below; roughly 12% of the tested compounds scored in any of these assays. Unless noted, the call rests on the fitted dose curve; in most records, active means well fitted curve in the direction sought with a large enough effect; inconclusive means small, poorly fitted or top-dose-only effect, or another doubt; inactive means no such curve, though single readings can be large; an effect the other way counts as inactive or inconclusive. Unless noted, on the % scale 0 is the no-effect control and ±100 the full control effect; potency means the concentration at half of the fitted maximal effect.
SMILES,VP16 counter,PLK1 PBD inh,Sfp PPTase inh,RORg inh,ALDH1A1 block
O=C(Nc1nnc(-c2cccs2)o1)c1ccco1,6.3µM*,5%,-28%,2.5µM*,-7%
COC(=O)C1C2CC3c4[nH]c5cc(OC)ccc5c4CCN3CC2CC(OC(=O)c2cc(OC)c(OC)c(OC)c2)C1OC (stereo not given),-30%,.,-19%,-23%,-9%
O=C(Nc1ccc2c(c1)nc1n2CCN(C2CCCCC2)C1)c1ccco1,12%,?,79µM*,1%,.
Cn1c(=O)oc2cc(S(=O)(=O)N3CCCC(C(=O)NC4CCCc5ccccc54)C3)ccc21 (stereo not given),0.1µM*,-3%,9%,?,3%
CSCCC(NC(=O)c1ccco1)C(=O)NCCc1ccc(Cl)cc1 (stereo not given),.,-7%,.,.,.
COCCCNC(=S)NNC(=O)C1CC1c1ccc(C(C)(C)C)cc1 (stereo not given),-13%,-5%,18%,4.5µM*,7%
COC(=O)/C(C#N)=C/c1ccc(OC(=O)c2ccccn2)cc1,-6%,-12%,14µM*,4%,3.5µM*
COc1ccc(CNC(=O)C(=O)NCC2CCCO2)cc1 (stereo not given),-6%,3µM*,8%,4%,-4%
O=CN1CCN(C(=O)CC(c2ccccc2)c2cc(Br)ccc2O)CC1 (stereo not given),1%,-15%,1%,0%,.
COc1ccc(NC(=O)c2ccc(-c3ccc(-c4noc(C)n4)cc3C)cc2)cc1OCCN(C)C,?,.,79µM*,14µM*,-7%
O=C(Nc1cc(C(F)(F)F)cc(C(F)(F)F)c1)[C@H]1O[C@@H](n2ccc(=O)[nH]c2=O)[C@H](O)[C@@H]1O,.,3%,.,.,.
CCOc1cc2[nH]c(=S)n(CC3CCCO3)c(=O)c2cc1OCC (stereo not given),?,-6%,-4%,11µM*,2.5µM*
Cc1ccc2nc(NC(=O)Cc3cccs3)sc2c1,?,-3%,-11%,9%,7.9µM*
Cc1ccc(C(N)=S)c(C)c1,?,?,-2%,20µM*,-5%
Cc1cc(S(=O)(=O)Nc2ccc(C(=O)NCCCN3CCOCC3)cc2)ccc1F,.,9%,.,.,.
COc1ccc2oc(=O)c(/C(N)=N/NC(=O)c3ccncc3)cc2c1,4%,24µM*,-16%,?,.
O=c1cccc2n1Cc1cc3ccccc3nc1-2,-7%,-9%,12%,-29%,?
COc1ccc(OC(C)C(=O)Nc2ccc(F)cc2F)cc1 (stereo not given),-11%[10 µM],21µM*,9%,5%,0%
Cc1cc(C)n(C(C[N+](=O)[O-])c2ccc(Cl)cc2)n1 (stereo not given),-1%,17µM*,-12%,16%,?
CCSc1nnnn1-c1ccccc1,13%,-5%,-4%,24%,?
Cc1ccc(C2C(C=Nc3c(C)n(C)n(-c4ccccc4)c3=O)=C(c3ccccc3)Oc3ccccc32)cc1 (stereo not given),-9%,21µM*,13%,0%,8%
O=C(CCc1ccccc1)NC(=S)Nc1cc(C(F)(F)F)ccc1N1CCOCC1,?,-20%,1%,7.1µM*,?
COc1ccc(NC(=S)NC2CCCCCC2)c(OC)c1,7.1µM*,?,-24%,3.2µM*,-11%
CSc1nc(N)nc(SC2C=CCCC2)c1C#N (stereo not given),0%,-4%,2%,-72%,13µM*
CC/C=C1/OC(=O)c2ccccc21,-16%,.,.,13%,?
SMILES,VP16 counter,PLK1 PBD inh,Sfp PPTase inh,RORg inh,ALDH1A1 block
CCOc1ncccc1C(=O)OCC(=O)c1ccc(F)cc1,14%,17µM*,14%,44%,5%
O=C1c2ccccc2C(=O)c2c1ccc1c(=O)n(C3CCCCC3)[nH]c21,-30%,-9%,-12%,7.9µM*,-11%
COCCN1CCN(C(=O)c2ccc3nc(Cc4ccc(OC)c(OC)c4)oc3c2)CC1,7.1µM*,-23%,23%,?,.
O=C(CSc1nc2ccccc2c(=O)n1CCCN1CCOCC1)NCCc1ccccc1,.,-9%,.,.,.
O=C(Nc1nc2c(s1)CCCC2)c1cc(-c2ccc3c(c2)OCO3)nc2ccccc12,?,.,?,-41%,-9%
CSc1cccc(NC(=S)NCCCO)c1,12%,-16%,-23%,-14%,-3%
CC(C)Oc1ccc(C(=O)Nc2ccccc2N2CCCC2)cc1,-1%,27µM*,3%,5%,-10%
CCOC(=O)C(=NC1CCS(=O)(=O)C1)NNc1ccccc1Cl (stereo not given),-3%,27µM*,?,-14%,.
Oc1ccccc1/C=N/Nc1cc(N2CCCC2)nc(N2CCCC2)n1,?,1%,?,11µM*,-7%
COc1ccc(CNc2ccnc(-c3ccccc3Cl)n2)c(OC)c1,-14%,.,-20%,44%,?
CC(C)C(=O)Nc1cc(S(=O)(=O)N2CCOCC2)ccc1N1CCCCC1,.,24µM*,.,.,.
CCCCOc1cccc(C(=O)NC(=S)Nc2ccc(Cl)c(C(=O)O)c2)c1,-23%,-14%,7%,18%,?
COc1cccc(CN2CCN(Cc3ccco3)CC2)c1,1%,2%,45µM*,-3%,.
Oc1ccc(CNc2ccccc2F)c2cccnc12,?,3.4µM*,1%,10µM*,8.9µM*
NC(=O)c1ccc2nc(-c3ccc(Oc4ccc(Cl)cc4)cc3)[nH]c2c1,?,.,-16%,?,.
CC(=O)NC(c1ccccc1)c1nc(-c2cccc(CO)c2)cs1 (stereo not given),.,3%,.,.,.
CCOC(=O)COc1ccc2c(C)cc(=O)oc2c1C(=O)c1ccccc1,8%,21µM*,8%,1%,?
CC(C)CC(c1nnnn1Cc1ccc2c(c1)OCO2)N1CCC(C(N)=O)CC1 (stereo not given),1%,-2%,4%,8%,-10%
CCCC(=O)Nc1nnc(S(=O)(=O)N(CC)c2ccc(OC)cc2)s1,-6%,5%,14%,-17%,.
CCN(CC)C(=O)[C@@]1(c2ccccc2)C[C@@H]1CN,-5%,.,3%,12%,.
Cc1ccc(NS(=O)(=O)c2ccc(Cl)c(C(=O)Nc3cccc(C(=O)O)c3)c2)cc1,-4%,-8%,8%,-11%,.
Cc1cccc(C(=O)Nc2ccc(S(=O)(=O)Nc3nc(C)cc(C)n3)cc2)c1,-3%,0%,6%,-2%,.
CC(C)(C)[C@H]1COC(=O)[C@@H](Cc2ccc(F)cc2)CC/C=C/C[C@@H](CC(=O)N[C@H](CO)Cc2ccccc2)C(=O)N1,.,-2%,.,.,.
O=C1C(Cl)=C(Nc2ccccc2)C(=O)c2ccccc21,13µM*,-15%,1%,13µM*,8%
COC(=O)[C@@]1(Cc2ccccc2)C=C[C@@H](C)N1C(C)=O,3%,-13%,5%,0%,?
CC1(C(=O)NS(=O)(=O)c2ccc(C#N)cc2)CCN1C(=O)C1(c2ccc(Cl)cc2)CC1 (stereo not given),.,-15%,.,.,.
Cc1cc(Cc2c(C)c(C)c(Cc3cc(C)cc(C(C)(C)C)c3O)c(C)c2C)c(O)c(C(C)(C)C)c1,.,.,.,.,7%[13.5 µM]
